Test [1] in a line: stimulators of insulin release from INS-1E, primary screen, cell-based, 5 mM glucose, NPC library (AID 1117329;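 active = compound raises insulin release from rat beta cells at 5 mM glucose, no numeric limit stated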). The note with it: rat INS-1E insulin secretion, at 10 µM, active compounds read high.
The nature of test [2]: growth inhibition of GSK3B-pretreated HCT116 cells – cell-based, CellTiter-Glo, 0.2 to 20 µM (AID 1117336;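 active = compounds lowering colon cancer cell viability after pretreatment blocking the GSK3B kinase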). The note with it: HCT116 viability after GSK3B inhibitor, at 20 µM, active compounds read high.
Test [3] is described as follows: inhibition of endothelial tube formation, primary screen, imaging, VEGF stimulated, CD31 staining, tube area, NPC library (AID 1117340;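 active = compound that reduces growth-factor-driven endothelial tube area in a mixed cell culture, no cutoff stated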). The note with it: VEGF-stimulated ADSC/ECFC co-culture, at 10 µM, active compounds read high.
Test [4] in a line: GLP1 release stimulators, primary, NCI-H716, NPC library (AID 1117341;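 active = compound raises GLP1 secretion from the human gut endocrine cells, with no numeric limit stated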). The settings on record: NCI-H716 cells, at 10 µM, active compounds read high.
The nature of test [5]: HCT116 colon cancer cell growth inhibition, primary screen, CellTiter-Glo luminescence, NPC library (AID 1117342;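 active = compounds that lower survival of HCT116 colon cancer cells in the luminescence readout, no numeric limit stated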). The settings on record: at 20 µM (top of the series). For orientation: In ATP-based viability assays light output follows the ATP content of the culture.
The nature of test [6]: reduced SW480 viability measured with CellTiter-Glo, NPC library, primary (AID 1117343). The settings on record: CellTiter-Glo luminescence; at 20 µM (top of the series).
The nature of test [7]: NPC library primary testing for decreased DLD-1 cell viability via CellTiter-Glo (AID 1117346;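 active = compounds that lower survival of DLD-1 colon cancer cells in the luminescence readout, no cutoff given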). The note with it: DLD-1 viability, CellTiter-Glo luminescence; at 20 µM (top of the series).
In test [8] the target is 6-phosphogluconate dehydrogenase, decarboxylating (Homo sapiens) (UniProt P52209). As to the kind of experiment: inhibition of human phosphogluconate dehydrogenase – biochemical, recombinant enzyme, NADPH absorbance, primary screen (AID 1159550;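 active = at least 20% inhibition of 6-phosphogluconate dehydrogenase activity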). The settings on record: recombinant 6PGD, NADPH absorbance 341 nm; at 10 µM; active compounds read high.
Chain of 6-phosphogluconate dehydrogenase, decarboxylating (Homo sapiens) (P52209 whole entry, looked up): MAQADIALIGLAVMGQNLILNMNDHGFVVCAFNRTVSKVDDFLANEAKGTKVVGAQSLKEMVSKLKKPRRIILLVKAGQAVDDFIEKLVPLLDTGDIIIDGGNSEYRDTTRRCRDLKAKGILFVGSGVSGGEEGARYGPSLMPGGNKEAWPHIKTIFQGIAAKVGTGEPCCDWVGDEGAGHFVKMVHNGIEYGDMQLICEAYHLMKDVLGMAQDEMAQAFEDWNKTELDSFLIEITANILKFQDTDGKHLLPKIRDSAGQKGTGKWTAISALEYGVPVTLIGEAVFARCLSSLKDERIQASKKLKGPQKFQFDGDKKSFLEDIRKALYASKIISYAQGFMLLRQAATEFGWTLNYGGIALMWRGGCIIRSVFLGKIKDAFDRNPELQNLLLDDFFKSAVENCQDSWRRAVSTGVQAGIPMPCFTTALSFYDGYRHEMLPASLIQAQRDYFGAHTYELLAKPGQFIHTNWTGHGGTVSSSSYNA

Structures are written as SMILES. A number with no mark means an inactive call. Calls of active or inactive are those of the source.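 The calls were made as follows, unless noted: active = compounds that lower viability of the colon cancer cells in the luminescence readout, with no numeric limit stated; inactive = the rest.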

Experimental findings from PubChem BioAssay are described below.

As a reminder, the inhibition is the drop in the measured response relative to a control, in per cent.

`NC(CO)C(=O)NNCc1ccc(O)c(O)c1O` (stereo unspecified): the insulin secretion stimulation in test [1] is 2.2%. Further, in test [2], the viability decrease is 55.6% (active). Also, in test [3], the tube area decrease is -12.6%. Moreover, in test [4], the GLP1 secretion stimulation is 8.5%. In addition, the inhibition of viability in test [5] is 84.4% (active). Further, the viability decrease (inhibition) in test [6] was 145% (active); in test [7] it was 103% (active). For the same compound, the inhibition in test [8] is -10.3%.
With `COc1cccc(OC)c1C(=O)N[C@@H]1C(=O)N2[C@@H]1SC(C)(C)[C@@H]2C(=O)O`, the insulin secretion stimulation in test [1] is 0.6%. Moreover, the viability decrease in test [2] is -3.9%. In addition, the tube area decrease in test [3] is -4.7%. For the same compound, the GLP1 secretion stimulation in test [4] is -0.3%. For the same compound, the inhibition of viability in test [5] is -7%. In addition, the viability decrease (inhibition) is 17.4% in test [6] and -4.8% in test [7]. For the same compound, in test [8], the inhibition is 17.4%.
As for `Cc1ccc(C(=O)c2ccc(CC(=O)O)n2C)cc1`, the insulin secretion stimulation in test [1] is 0.4%. In addition, the viability decrease in test [2] is -13.7%. Moreover, the tube area decrease in test [3] is -2.5%. Moreover, the GLP1 secretion stimulation in test [4] is 3.1%. Also, the inhibition of viability in test [5] was -3.2%. The viability decrease (inhibition) was -14.3% in test [6] and 4.3% in test [7]. In test [8], the inhibition is 9.71%.
For the compound `C[N+](C)(C)CCCCCC[N+](C)(C)C`, the insulin secretion stimulation in test [1] is 0.75%. In test [2], the viability decrease was 10.7%. In addition, the tube area decrease in test [3] was -10.2%. Moreover, in test [4], the GLP1 secretion stimulation was -1.6%. The inhibition of viability in test [5] is 13.3%. Also, the viability decrease (inhibition) in test [6] is -4.3%; in test [7] it was 5.4%. Besides, the inhibition in test [8] is 12.6%.
On to `Oc1cc(O)c2c(c1)O[C@H](c1ccc(O)c(O)c1)[C@H](O)C2`, for which, in test [1], the insulin secretion stimulation is -0.7%. Further, in test [2], the viability decrease was 14.4%. In addition, the tube area decrease in test [3] is -6.6%. Moreover, the GLP1 secretion stimulation in test [4] was -3.1%. In test [5], the inhibition of viability is 1.73%. Also, the viability decrease (inhibition) was -72.1% in test [6] and -2% in test [7]. For the same compound, in test [8], the inhibition was -5.84%.
For the compound `CCCCOc1cc(C(=O)NCCN(CC)CC)c2ccccc2n1`, the insulin secretion stimulation in test [1] is 1.6%. Also, the viability decrease in test [2] was -47.5%. Further, the tube area decrease in test [3] is 3.5%. For the same compound, in test [4], the GLP1 secretion stimulation was 7.7%. The inhibition of viability in test [5] was 45.3%. For the same compound, the viability decrease (inhibition) in test [6] is 49.2%; in test [7], 29.5%. Further, the inhibition in test [8] is -0.88%.
On to `CN(C)CCOC(=O)COc1ccc(Cl)cc1`, for which the insulin secretion stimulation in test [1] is 1.2%. For the same compound, in test [2], the viability decrease is -0.8%. The tube area decrease in test [3] is -34.4%. Besides, in test [4], the GLP1 secretion stimulation is 1.2%. Also, in test [5], the inhibition of viability was 7.1%. The values for the viability decrease (inhibition) in test [6] and in test [7] were -16% and -7.4%, respectively. In test [8], the inhibition was 17.7%.
In the case of `CC/C(=C(/CC)c1ccc(O)cc1)c1ccc(O)cc1`, in test [1], the insulin secretion stimulation was 0.8%. The viability decrease in test [2] was 90.8% (active). The tube area decrease in test [3] is 20.8%. In addition, in test [4], the GLP1 secretion stimulation was 16.6%. Besides, the inhibition of viability in test [5] is 94.3% (active). The viability decrease (inhibition) was 97.7% (active) in test [6] and 98.4% (active) in test [7]. For the same compound, in test [8], the inhibition was 8.9%.
In the case of `C[n+]1ccccc1/C=N/O`, the insulin secretion stimulation in test [1] is 2.2%. For the same compound, in test [2], the viability decrease was 15.7%. Also, the tube area decrease in test [3] was -4.4%. Further, in test [4], the GLP1 secretion stimulation is -3.1%. Moreover, in test [5], the inhibition of viability is 1.77%. In addition, the viability decrease (inhibition) in test [6] was -3.4%; in test [7], 0.4%. Also, in test [8], the inhibition was -6.73%.
For the compound `CC(=O)Oc1ccccc1C(=O)O`, the insulin secretion stimulation in test [1] is 0.1%. The viability decrease in test [2] is -8.9%. In addition, in test [3], the tube area decrease is 9.2%. Moreover, in test [4], the GLP1 secretion stimulation is -3.4%. Also, in test [5], the inhibition of viability was -5.9%. The viability decrease (inhibition) in test [6] is -3.9%; in test [7] it was -4.2%. For the same compound, in test [8], the inhibition is 15.9%.
On to `NNc1nncc2ccccc12`, for which, in test [1], the insulin secretion stimulation is -1.2%. For the same compound, the viability decrease in test [2] was -10.3%. For the same compound, the tube area decrease in test [3] was 5.9%. Besides, the GLP1 secretion stimulation in test [4] was 5.2%. For the same compound, the inhibition of viability in test [5] was 4.9%. Further, the viability decrease (inhibition) in test [6] is 4.9%; in test [7], -2.1%. Moreover, the inhibition in test [8] was 15.4%.
As for `CN1CCC[C@@H]1CCO[C@](C)(c1ccccc1)c1ccc(Cl)cc1`, in test [1], the insulin secretion stimulation is 1.3%. Also, the viability decrease in test [2] is 25.3%. Further, in test [3], the tube area decrease was 55% (active). The GLP1 secretion stimulation in test [4] is 10.3%. Also, the inhibition of viability in test [5] is 78.8% (active). In addition, the viability decrease (inhibition) was 113% (active) in test [6] and 86.8% (active) in test [7]. Further, the inhibition in test [8] is 12.4%.
For the compound `CC(=O)N(O)CCCCCNC(=O)CCC(=O)N(O)CCCCCNC(=O)CCC(=O)N(O)CCCCCN`, the insulin secretion stimulation in test [1] was 1.8%. For the same compound, the viability decrease in test [2] is 56.1% (active). For the same compound, the tube area decrease in test [3] is 83% (active). Also, in test [4], the GLP1 secretion stimulation was -3.6%. In addition, the inhibition of viability in test [5] was 75.7% (active). The viability decrease (inhibition) is 21% in test [6] and 31.5% in test [7]. Besides, the inhibition in test [8] is -4.7%.
For `O=C(O)c1ccccc1O`, the insulin secretion stimulation in test [1] is -0.3%. In addition, in test [2], the viability decrease was 7.5%. In addition, in test [3], the tube area decrease is 5.9%. Further, in test [4], the GLP1 secretion stimulation was 6%. Also, the inhibition of viability in test [5] is 10.8%. The viability decrease (inhibition) in test [6] was -3.3%; in test [7] it was -1.7%. Moreover, in test [8], the inhibition is 1.06%.
With `Nc1ccc(S(=O)(=O)Nc2nccs2)cc1`, in test [1], the insulin secretion stimulation was -1.1%. Further, the viability decrease in test [2] was -5.95%. Moreover, the tube area decrease in test [3] was 18.7%. Further, in test [4], the GLP1 secretion stimulation is -3.5%. Further, the inhibition of viability in test [5] is -3.5%. In addition, the results for the viability decrease (inhibition) in test [6] and in test [7] were 52.4% (active) and 12%, respectively. The inhibition in test [8] is 2.97%.
Regarding `O=C(O)CCC(=O)c1ccc(-c2ccccc2)cc1`, the insulin secretion stimulation in test [1] is 1.1%. The viability decrease in test [2] was -13%. In addition, the tube area decrease in test [3] is 14.5%. Further, the GLP1 secretion stimulation in test [4] is 0.1%. The inhibition of viability in test [5] was 12.7%. Further, the viability decrease (inhibition) in test [6] was 13.6%; in test [7], 0.4%. Further, the inhibition in test [8] is 8.67%.
`O=C(Nc1ccc([N+](=O)[O-])cc1Cl)c1cc(Cl)ccc1O`: the insulin secretion stimulation in test [1] was -1.7%. In addition, the viability decrease in test [2] was 99.7% (active). In addition, in test [3], the tube area decrease is 103% (active). Also, in test [4], the GLP1 secretion stimulation was 3.3%. The inhibition of viability in test [5] was 107% (active). The viability decrease (inhibition) is 120% (active) in test [6] and 102% (active) in test [7]. Further, in test [8], the inhibition is 9.61%.
